According to paper PMC4336329 (PLoS ONE, 2015):
Hit rate of the full screen: of about 310,000 compounds, about 14,000 (4.5%) showed an effect of 50% or more. Effects have a minus sign here. The full list was thinned out, with strong results kept by preference.

The molecules below were run against human ether-à-go-go-related gene (hERG) potassium channel (human, UniProt Q12809) (assay: primary screen, population patch clamp on CHO cells stably expressing hERG; higher = less effect of the substance).
Chain of human ether-à-go-go-related gene (hERG) potassium channel (Q12809 whole entry, looked up): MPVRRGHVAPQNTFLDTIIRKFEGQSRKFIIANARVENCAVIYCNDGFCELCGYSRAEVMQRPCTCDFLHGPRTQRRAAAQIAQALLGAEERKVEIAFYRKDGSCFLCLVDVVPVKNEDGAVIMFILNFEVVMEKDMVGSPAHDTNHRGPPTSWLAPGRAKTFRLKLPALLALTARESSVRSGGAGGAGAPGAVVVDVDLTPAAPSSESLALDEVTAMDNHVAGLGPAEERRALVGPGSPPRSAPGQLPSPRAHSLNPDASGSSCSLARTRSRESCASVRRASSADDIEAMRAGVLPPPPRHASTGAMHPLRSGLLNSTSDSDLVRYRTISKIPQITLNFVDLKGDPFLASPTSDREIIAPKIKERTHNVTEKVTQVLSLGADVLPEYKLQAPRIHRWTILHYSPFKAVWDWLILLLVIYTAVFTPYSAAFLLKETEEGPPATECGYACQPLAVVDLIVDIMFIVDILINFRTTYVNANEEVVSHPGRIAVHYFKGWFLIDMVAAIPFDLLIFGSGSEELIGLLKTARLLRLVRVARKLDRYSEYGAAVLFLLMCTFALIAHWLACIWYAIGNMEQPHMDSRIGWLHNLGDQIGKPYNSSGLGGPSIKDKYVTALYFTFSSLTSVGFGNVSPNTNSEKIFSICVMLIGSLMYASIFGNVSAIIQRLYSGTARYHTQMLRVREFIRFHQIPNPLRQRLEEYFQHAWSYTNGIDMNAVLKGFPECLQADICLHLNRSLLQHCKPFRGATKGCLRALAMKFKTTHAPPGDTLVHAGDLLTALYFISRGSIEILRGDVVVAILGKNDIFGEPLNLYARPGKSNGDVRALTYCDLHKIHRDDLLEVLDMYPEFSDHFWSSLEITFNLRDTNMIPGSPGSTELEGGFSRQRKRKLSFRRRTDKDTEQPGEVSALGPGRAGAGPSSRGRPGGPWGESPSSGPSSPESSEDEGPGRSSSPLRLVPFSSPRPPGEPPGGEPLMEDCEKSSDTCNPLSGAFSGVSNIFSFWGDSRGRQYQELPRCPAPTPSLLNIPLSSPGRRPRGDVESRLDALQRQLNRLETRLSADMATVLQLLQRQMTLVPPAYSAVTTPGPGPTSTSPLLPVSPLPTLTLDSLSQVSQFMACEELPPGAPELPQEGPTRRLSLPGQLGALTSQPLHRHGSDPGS
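Note: peak tail current of the secondary pulse compared with the same well before compound.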

Compound	hERG current change (%, negative = inhibition) at 10uM [%]
CCc1cc(Br)ccc1N1C(=O)C2CC=CCC2C1=O (centres unmarked)	5.21
Br.CCn1c(=N)n(CC(=O)c2ccc(OC)c(OC)c2)c2ccccc21	-13.7
Cc1ccc(S(=O)(=O)N2CCN(C)CC2)c2nsnc12	24.1
Cc1ccc(-c2nn(CC(=O)N3CCOCC3)c(=O)c3ccccc23)cc1S(=O)(=O)N(C)C	-22.6
COc1ccccc1C(=O)NCCC(=O)N(Cc1ccco1)Cc1cccs1	-21.3
CN(C)CCn1c(=O)n(Cc2ccco2)c(=O)c2c3c(sc21)CCCCC3	-50.4
O=C(NCc1ccco1)c1ccc(N2CCCC2=O)cc1	4.3
CCOc1ccccc1N1CCN(C(=O)c2cc3c(C)cc(C)cc3[nH]2)CC1	-4.74
Cc1onc(-c2c(F)cccc2Cl)c1C(=O)ONC(=O)c1ccccc1	8.85
COc1cc(C)cc2oc(=O)c(CC(=O)N3CCN(C(=O)C4COc5ccccc5O4)CC3)c(C)c12 (centres unmarked)	-53.9
O=C(c1cc2cc([N+](=O)[O-])ccc2oc1=O)N1CCN(C2CCCCC2)CC1	-72.5
CC(c1ccccc1)n1c(-c2ccc(Cl)cc2)n[nH]c1=S (centres unmarked)	13.9
Nc1cc(C(=O)N2CCCC2)cc(C(=O)N2CCCC2)c1	11.9
N#Cc1c(C(F)(F)F)cc(-c2ccc(F)cc2)nc1SCC(=O)O	6.06
CCOC(=O)CNC(=O)Nc1ccccc1C(=O)OC	15.1
CSc1ncc(C(=O)Nc2cccc(C)c2C)c(C)n1	9.56
Nc1ccc([N+](=O)[O-])cc1C(=O)NNC(=O)c1ccco1	25.9
Clc1cccc(C2Nc3cccc4cccc(c34)N2)c1Cl	16.2
CCN(CC)S(=O)(=O)c1cccc(-c2nnc(SCC(N)=O)n2N)c1	-28.9
O=C(c1cccc(Cl)c1)N1CCC(N2CCC(C(=O)N3CCCC3)CC2)CC1	-49.1
CCN(CC)/C(=N\S(=O)(=O)c1ccc(F)cc1)c1ccccc1	8.34
CSc1ncc(Cl)c(C(=O)Nc2cc(C)ccc2C)n1	16.1
COc1ccc(C(CCN2CCCCC2)c2c(OC)cc(OC)c3c(-c4ccccc4)cc(=O)oc23)cc1 (centres unmarked)	-55.1

Compound	hERG current change (%, negative = inhibition) at 10uM [%]
CCOC(=O)c1ccc(-c2c(-c3ccccc3OC)sc3cc4c(cc23)OCO4)cc1F	12.5
Cc1c(C(=O)N2CCCc3ccccc32)oc2ccc(S(=O)(=O)N3CCOCC3)cc12	-44.2
CCN1CCN(CC(O)COCC2COc3ccccc3O2)CC1.Cl (centres unmarked)	-4.69
O=C(CSc1nc2[nH]ncc2c(=O)[nH]1)Nc1ccc(Cl)c(Cl)c1	6.06
Cc1ccc(-c2n[nH]c(=S)n2/N=C/c2ccc(C(=O)O)cc2)cc1	3.02
O=C(CN1C(=O)C2CCCCC2C1=O)Nc1ccccc1N1CCCC1 (centres unmarked)	1.43
CCN(C(=O)Nc1ccccc1)c1ccccc1	4.25
CCOc1ccc(C(=O)N2CCN(c3ncccn3)CC2)cc1	-9.8
CCOc1ccccc1/C=N/NC(=O)Cc1csc(Nc2cccc(C(F)(F)F)c2)n1	4.05
CCn1c(CC(=O)Nc2cccc(OC)c2)nnc1SCC(=O)Nc1nccs1	-2.39
Cc1ccc(-c2nnc(N3CCOCC3)c3ccccc23)cc1S(N)(=O)=O	17.3
COc1cc(C(=O)NC(C)c2ccc(-n3ccnc3)cc2)cc(OC)c1C (centres unmarked)	-72.9
C#CCOC(=O)C[N+](C)(C)CC#Cc1ccccc1.[Cl-]	33.3
COc1ccc(-n2c(-c3ccc(Br)cc3)nc(=S)c3c2CCCC3)cc1	-1.32
CC1(C)CC(=O)c2c(Cc3ccccc3)noc2C1	12.1
O=C(c1ccco1)N1CCN(c2ccc([N+](=O)[O-])cc2F)CC1	-64.9
Cc1ccc(C2CCN(C(=S)NC3CCCCC3)C2)cc1 (centres unmarked)	-5.82
COc1ccc(N(CC(=O)O)S(=O)(=O)c2ccc(OC)c(OC)c2)cc1	-29.6
CSCCCN1CCCC(CO)(Cc2ccccc2F)C1 (centres unmarked)	-38.3
CC(C)C[C@@H](CO)N1CCN(C)CCC1=O	-4.26
CC(C)CC(=O)N1CCC(N(CCc2ccccc2)Cc2ccccc2)CC1.O=C(O)C(=O)O	-46.8
Cc1cc(OCC(=O)N2C[C@H]3C[C@@H](C2)c2cccc(=O)n2C3)c2c(C)cc(=O)oc2c1	10.3
O=C(c1ccc(Cl)cc1)C1CCCN(Cc2ccc(Oc3ncccn3)cc2)C1 (centres unmarked)	-72.9

Compound	hERG current change (%, negative = inhibition) at 10uM [%]
c1cncc(-c2nc(N3CCOCC3)c3ccccc3n2)c1	-17
Cc1ccc(N2CC(C(=O)NC3CC3)CC2=O)cc1Cl (centres unmarked)	10
CCC(Sc1nc(N)c(NC(=O)c2ccc(Br)o2)c(=O)[nH]1)C(=O)O (centres unmarked)	15.4
C=CCn1c(O)c(C(C)=NCCc2c[nH]c3ccccc23)c(=O)[nH]c1=O	-31.9
N/C(=N\OC(=O)c1ccc([N+](=O)[O-])cc1)c1cccnc1	-10.7
Cc1ccc2c(c1)N(Cc1ccc3c(c1)OCO3)C(=O)C(C)O2 (centres unmarked)	-13.5
Cl.OCCN1CCN(CCOc2ccccc2-c2ccccc2)CC1	-24.1
COc1ccc(C(=O)Nc2ccc(Cl)cc2C(=O)NCc2ccco2)cc1	-0.702
COc1ccc(N(CC(=O)Nc2ccc(F)c(F)c2)S(=O)(=O)c2c(C)[nH]c(=O)[nH]c2=O)cc1	19.9
O=C(c1cc(-c2ccc(Cl)cc2)n(-c2cc(Cl)ccc2Cl)n1)N1CCOCC1	-68.9
CCc1ccc(-c2nc(CN3CCCC(C(=O)NCCc4ccc(OC)c(OC)c4)C3)c(C)o2)cc1 (centres unmarked)	-50.5
O=C(c1ccc(Cl)cc1)N1CCN(c2ccc([N+](=O)[O-])c(NCc3cccnc3)c2)CC1	-50.1
CCN1CCCC1CNC(=O)c1ccc(N2CCOCC2)c(NS(=O)(=O)c2ccc(OC)cc2)c1 (centres unmarked)	-24.4
CCOc1ccc(-c2nc(C#N)c(NCC(C)C)o2)cc1	7.61
Cc1ccc2nc(C)c3c(c2c1)N(c1ccccc1)CC3	-74.6
CCn1nc(C)c(CN2CCc3c([nH]c4ccccc34)C2c2ccc(F)c(OC)c2)c1C (centres unmarked)	-48.2
CCN=C(NCC)SC1CC(=O)N(c2ccc(OC)cc2)C1=O (centres unmarked)	0.718
Cc1cccc(-c2nc3ccccc3c(=O)n2NC(=O)/C=C/c2ccc([N+](=O)[O-])cc2)c1	-60.7
O=C(NCc1nc2ccccc2[nH]1)C1=C[C@H](c2ccccc2)C[C@H](OCCCCO)O1	-36.3
COC(=O)c1c(NC(=O)/C=C/c2ccco2)sc2c1CCC2	17.6
Nc1ccc(N=Nc2ccccc2)c2cccnc12	17.2
O=C(CCCc1c[nH]c2ccccc12)N[C@@H](Cc1c[nH]c2ccccc12)C(=O)O	18.9
Cc1nn(Cc2ccccc2)c(C)c1C(=O)N1CCN(CC(=O)Nc2ccc(F)cc2)CC1	-62.6

Compound	hERG current change (%, negative = inhibition) at 10uM [%]
CCOc1ccc(-n2c(C)nnc2SCC(=O)N(CC)CC)cc1	2.63
COc1ccc(Cl)cc1N(CC(=O)NC1CC2CCC1C2)S(=O)(=O)c1ccccc1 (centres unmarked)	-31.5
CCOC(=O)c1c(CN2CCOCC2)n(C)c2cc(Br)c(O)c(CN(C)C)c12	-27.4
CCCCCNC(=O)C(C)Sc1ccc(Cl)cc1 (centres unmarked)	10.9
N#CCc1ccc(NC(=O)c2ccc(S(=O)(=O)N3CCOCC3)cc2)cc1	1.97
Cc1ccc(-c2noc(CN(C(=O)CCCCCN3C(=O)c4ccccc4C3=O)C(C)C)n2)cc1	-15.3
Cn1c(SCC(=O)c2cc(Cl)c(Cl)s2)nnc1-c1ccco1	-60.5
Cc1ccc(C(=O)Nc2ccccc2C(=O)NCc2ccccc2)cc1	5.63
C/C(=N/NC(=O)CN1CCN(Cc2ccccc2Cl)CC1)c1cccnc1	-10.4
CCN(CC)C(=O)N1CCC(NC(=O)c2ccccc2)CC1	12.6
CCOC(=O)CC1COCCN1C(=O)c1ccc2oc(Cc3ccccc3)nc2c1 (centres unmarked)	1.91
O=S(=O)(c1ccccc1)N1CCN(Cc2ccc(Cl)cc2)CC1	-22.7
O=C(O)C(=O)O.c1ccc(COc2ccc(OCCCNC3CCCC3)cc2)cc1	-57.1
CCN(CC)CCCNC(=O)c1sc2ncn(CC(=O)Nc3ccc(C)c(Cl)c3)c(=O)c2c1C	-13
CC(=O)n1cc([C@@H]2C=C(C(=O)NCc3ccccc3)O[C@H](OCc3ccc(CO)cc3)C2)c2ccccc21	-26.6
Nc1nc2n(n1)C(c1c(F)cccc1Cl)CC(c1ccc(F)cc1)N2 (centres unmarked)	-62.4
O=C(Cn1nc(Cl)nc1Cl)c1ccc([N+](=O)[O-])cc1	1.69
COc1cccc(NC(=O)CN(C)C(=O)CSCc2nc3scc(-c4cccs4)c3c(=O)[nH]2)c1	-16.2
CCOC(=O)CN(C(=O)CSc1nnc(-c2ccc(OC)c(OC)c2)o1)c1ccc(F)cc1	-49.6
O=C(NCCCN1CCc2ccccc2C1)C1CCN(S(=O)(=O)N2CCC3(CC2)OCCO3)CC1	-12.4
Cc1ccc(S(=O)(=O)N2CCN(CC(=O)N/N=C/C=C/c3ccccc3)CC2)cc1	-73.8
Cc1sc(NC(=O)c2ccccc2F)c(CN2CCCCC2C)c1C (centres unmarked)	-7.58
CCn1cnc2cc(NCc3ccc(N(C)C)cc3)ccc21	-8.28
